Data published in PubChem BioAssay AID1053125 (Broad Institute, 2014).
Results with a measured potency or affinity are listed apart. Activity calls are given as the source filed them.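 How the source made its calls: active means viability loss whose fitted half-maximal concentration is at most twice the top valid tested dose; inconclusive means flat curve with 30 to 70% loss, or poor fit; inactive means the rest.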

Assay: viability loss in HepG2 liver cells – cell-based, ATP luminescence, cherry-pick, set 6, cytotoxicity control, dose response (AID 1053125)
Settings: ATP luminescence (CellTiter-Glo), 72 h; series mostly up to 26 µM; activity change, negative = cytotoxicity: at the top concentration
For `N#CC1=C(N)Oc2cc(O)ccc2C1c1ccc2c(c1)OCO2` (stereo not drawn), the “activity change, negative = cytotoxicity” value was -4.19% (inactive). In the case of `CC12CC(c3ccccc3O1)C(C(=O)OCc1ccccc1)C(=O)N2` (stereo not drawn), the “activity change, negative = cytotoxicity” value is reported as -4.78% (inactive). In the case of `CC(C)OP(=O)(O)NC(=O)c1ccccc1`, the “activity change, negative = cytotoxicity” value is reported as -5.2% (inactive).
